Data from PubChem BioAssay AID588477 (NMMLSC, 2011).
Calls of active or inactive are those of the source.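 How the source made its calls: active means valid curve fit with half-effect dose at most 10 µM and total binding change across doses of 30 points or more; inactive means the rest.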

What follows are compounds tested on Rac wt (assay: inhibitors of Bodipy-GTP binding across eight GTPases, SAR follow-up, selectivity assay for Cdc42 probe extension project, biochemical, round 1 SAR, Mg buffer, multiplex flow cytometry (AID 588477)). Details: GST-GTPase beads; series mostly up to 100 µM.

outcome, inactive:
O=C(C#Cc1ccccc1)c1cccc([N+](=O)[O-])c1
COc1ccc(C2CC(c3ccccc3)=NN2c2ccc(S(N)(=O)=O)cc2)cc1 (stereo not drawn)
NS(=O)(=O)c1ccc(N2N=C(c3ccccc3)CC2c2ccccc2)cc1 (stereo not drawn)
